Results taken from PubChem BioAssay (Tox21).
Results filed as inconclusive are left out. A call without a number means that no potency is given here. Calls of active or inactive are those of the source. The call rests on the fitted dose curve; in most records, active means well fitted curve in the direction sought with a large enough effect in the repeat runs; inconclusive means weak or mixed curves; inactive means no such curve, though single readings can be large; an effect the other way counts as inactive or inconclusive.

What follows are molecules tested against Voltage-gated inwardly rectifying potassium channel KCNH2 (Homo sapiens) (UniProt Q12809) (assay: Human Ether-a-go-go-Related Gene (hERG) channel small molecule antagonists: fluorescence cell-based qHTS assay (AID 1671200)). Conditions: hERG-U2OS cells, FluxOR thallium flux fluorescence; series mostly up to 76.8 µM.
Voltage-gated inwardly rectifying potassium channel KCNH2 (Homo sapiens), sequence (Q12809 whole entry, looked up): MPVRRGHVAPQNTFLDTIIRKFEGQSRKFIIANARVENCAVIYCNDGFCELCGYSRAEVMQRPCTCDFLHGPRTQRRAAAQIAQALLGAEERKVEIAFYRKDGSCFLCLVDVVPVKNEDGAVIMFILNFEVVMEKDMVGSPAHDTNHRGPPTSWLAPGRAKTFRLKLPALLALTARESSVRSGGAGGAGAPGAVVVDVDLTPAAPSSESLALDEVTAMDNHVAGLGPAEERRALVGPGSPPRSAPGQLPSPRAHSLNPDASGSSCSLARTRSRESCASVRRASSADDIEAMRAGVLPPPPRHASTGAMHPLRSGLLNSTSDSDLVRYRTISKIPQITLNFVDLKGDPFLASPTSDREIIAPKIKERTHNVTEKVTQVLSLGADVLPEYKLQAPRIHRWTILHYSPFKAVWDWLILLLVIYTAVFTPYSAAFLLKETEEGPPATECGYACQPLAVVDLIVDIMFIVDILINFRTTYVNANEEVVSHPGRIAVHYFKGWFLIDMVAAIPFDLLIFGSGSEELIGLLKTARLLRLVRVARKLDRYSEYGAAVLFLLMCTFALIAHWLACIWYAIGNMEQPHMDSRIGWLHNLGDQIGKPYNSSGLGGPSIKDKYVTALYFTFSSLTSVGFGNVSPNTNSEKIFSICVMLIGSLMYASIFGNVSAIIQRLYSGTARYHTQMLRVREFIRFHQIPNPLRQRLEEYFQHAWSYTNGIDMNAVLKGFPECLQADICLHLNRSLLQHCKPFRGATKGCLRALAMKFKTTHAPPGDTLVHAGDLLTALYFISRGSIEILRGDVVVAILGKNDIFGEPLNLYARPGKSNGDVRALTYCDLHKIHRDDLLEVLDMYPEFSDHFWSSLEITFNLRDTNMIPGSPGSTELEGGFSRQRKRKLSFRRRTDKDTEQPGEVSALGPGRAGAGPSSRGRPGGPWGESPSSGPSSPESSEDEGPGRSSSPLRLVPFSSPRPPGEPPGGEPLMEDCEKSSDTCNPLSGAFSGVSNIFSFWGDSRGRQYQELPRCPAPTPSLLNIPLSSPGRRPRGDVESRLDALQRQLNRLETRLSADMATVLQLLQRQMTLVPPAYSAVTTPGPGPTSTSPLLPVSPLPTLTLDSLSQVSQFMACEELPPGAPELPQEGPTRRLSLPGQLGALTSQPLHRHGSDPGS
Method in brief: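 Read-out: thallium influx as a surrogate for potassium, tracked as fluorescence (480 nm ex/540 nm em) every second for 2 min after Stimulus Buffer addition in dye-loaded hERG-U2OS cells.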
Further: nearly all actives have a fitted effect of over 50% in size.
Potency means the concentration at half of the fitted maximal effect.

Row | Structure (SMILES) | Potency
1 | O=C(O)Cc1csc(-c2ccc(Cl)cc2)n1 | inactive
2 | Cc1ccc(C(=O)c2ccc(CC(=O)O)n2C)cc1 | inactive
3 | CC1=CCC(O)(C(C)C)CC1 (stereo unspecified) | inactive
4 | CC1=CC(=O)[C@H]2C[C@@H]1C2(C)C | inactive
5 | CC[N+](CC)(CC)CCOc1cccc(OCC[N+](CC)(CC)CC)c1OCC[N+](CC)(CC)CC | inactive
6 | CCCCOCCOC(=O)COc1cc(Cl)c(Cl)cc1Cl | 24.5 µM (active)
7 | C[C@H]1[C@H](NC(=O)/C(=N/OC(C)(C)C(=O)O)c2csc(N)n2)C(=O)N1S(=O)(=O)O (stereo in doubt) | inactive
8 | CCN(CC#N)c1cccc(C)c1 | inactive
9 | FB(F)F | inactive
10 | C=C(C)C(=O)OCC1CCCO1 (stereo unspecified) | inactive
11 | CCN(C=O)CC | inactive
12 | CCC1C(=O)OCC1Cc1cncn1C (stereo unspecified) | inactive
13 | CO/N=C(\C(=O)N[C@@H]1C(=O)N2C(C(=O)O)=C(CSc3nc(=O)c(O)nn3C)CS[C@H]12)c1csc(N)n1 | inactive
14 | CC(=O)Nc1ccc(OCC(O)CNC(C)C)cc1 (stereo unspecified) | inactive
15 | COCCOCC(OC)OC | inactive
16 | CN(C)CCCN(C)CCCN(C)C | inactive
17 | CCOc1ccccc1OCC | inactive
18 | Cc1onc(-c2c(Cl)cccc2Cl)c1C(=O)Cl | inactive
19 | CCCCCCCCCCCCCCC(=O)O | inactive
20 | C=CCOCC(O)CO (stereo unspecified) | inactive
21 | Cc1ccnc(NS(=O)(=O)c2ccc(N)cc2)n1 | inactive
22 | N[C@@H](CCC(=O)O)C(=O)O | inactive
23 | C[N+]12CCC(CC1)C(OC(=O)C(O)(c1ccccc1)c1ccccc1)C2 (stereo unspecified) | inactive
24 | CN1[C@@H]2CC[C@H]1CC(OC(=O)C(O)c1ccccc1)C2 (stereo partly specified) | inactive
25 | CCOC(=O)COC(=O)c1ccccc1C(=O)OCC | inactive
26 | CC(CC=O)CC(C)(C)C (stereo unspecified) | inactive
27 | O=[N+]([O-])c1cncn1CCN1CCOCC1 | inactive

What follows are molecules tested against Cytochrome P450 3A4 (Homo sapiens) (UniProt P08684) (assay: Cytochrome P450 Family 3 Subfamily A Member 4 (CYP3A4) small molecule antagonists: luciferase reporter qHTS assay (AID 1671201)). Conditions: P450-Glo CYP3A4 enzyme, luciferin luminescence, 1 h; series mostly up to 115 µM.
Cytochrome P450 3A4 (Homo sapiens), sequence (P08684 whole entry, looked up): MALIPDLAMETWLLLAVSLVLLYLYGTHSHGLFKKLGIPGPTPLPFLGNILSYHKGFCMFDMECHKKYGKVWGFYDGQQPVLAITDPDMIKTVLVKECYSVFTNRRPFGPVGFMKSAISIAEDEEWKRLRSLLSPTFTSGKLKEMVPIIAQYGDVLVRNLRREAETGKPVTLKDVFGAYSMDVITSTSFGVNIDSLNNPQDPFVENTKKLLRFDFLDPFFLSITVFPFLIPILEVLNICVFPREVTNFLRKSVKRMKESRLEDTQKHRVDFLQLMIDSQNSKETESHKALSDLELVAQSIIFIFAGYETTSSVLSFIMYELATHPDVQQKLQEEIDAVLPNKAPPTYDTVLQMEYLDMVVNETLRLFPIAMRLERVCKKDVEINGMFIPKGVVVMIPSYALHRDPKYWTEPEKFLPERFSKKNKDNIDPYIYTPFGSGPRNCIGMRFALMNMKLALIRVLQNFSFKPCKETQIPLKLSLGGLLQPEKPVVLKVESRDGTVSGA
Method in brief: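 Luminescent readout (RLU) proportional to CYP3A4 activity, from luciferin generated off a proluciferin substrate. Enzyme–substrate mix plus compound 10 min at room temp, NADPH regeneration 1 h, detection reagent 20 min.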

Row | Structure (SMILES) | Potency
28 | CCOC(=O)C1=NOC(c2ccccc2)(c2ccccc2)C1 | inactive
29 | O=C(O)Cc1csc(-c2ccc(Cl)cc2)n1 | inactive
30 | Cc1ccc(C(=O)c2ccc(CC(=O)O)n2C)cc1 | inactive
31 | CC1=CCC(O)(C(C)C)CC1 (stereo unspecified) | inactive
32 | Cc1ncc([C@@H](CCCCCCc2ccc3c(n2)NCCC3)CC(=O)O)cn1 | inactive
33 | CC1=CC(=O)[C@H]2C[C@@H]1C2(C)C | inactive
34 | CC[N+](CC)(CC)CCOc1cccc(OCC[N+](CC)(CC)CC)c1OCC[N+](CC)(CC)CC | inactive
35 | CCCCOCCOC(=O)COc1cc(Cl)c(Cl)cc1Cl | inactive
36 | C[C@H]1[C@H](NC(=O)/C(=N/OC(C)(C)C(=O)O)c2csc(N)n2)C(=O)N1S(=O)(=O)O (stereo in doubt) | inactive
37 | CCN(CC#N)c1cccc(C)c1 | inactive
38 | C=C(C)C(=O)OCC1CCCO1 (stereo unspecified) | inactive
39 | CCN(C=O)CC | inactive
40 | CCC1C(=O)OCC1Cc1cncn1C (stereo unspecified) | 11 µM (active)
41 | CO/N=C(\C(=O)N[C@@H]1C(=O)N2C(C(=O)O)=C(CSc3nc(=O)c(O)nn3C)CS[C@H]12)c1csc(N)n1 | inactive
42 | CC(=O)Nc1ccc(OCC(O)CNC(C)C)cc1 (stereo unspecified) | inactive
43 | COCCOCC(OC)OC | inactive
44 | CC(C)(N)C#N | inactive
45 | CN(C)CCCN(C)CCCN(C)C | inactive
46 | Nc1ccncc1N | inactive
47 | CCCCCCCCCCCCCCC(=O)O | inactive
48 | C=CCOCC(O)CO (stereo unspecified) | inactive
49 | Cc1ccnc(NS(=O)(=O)c2ccc(N)cc2)n1 | inactive
50 | N[C@@H](CCC(=O)O)C(=O)O | inactive
51 | C[N+]12CCC(CC1)C(OC(=O)C(O)(c1ccccc1)c1ccccc1)C2 (stereo unspecified) | inactive
52 | CN1[C@@H]2CC[C@H]1CC(OC(=O)C(O)c1ccccc1)C2 (stereo partly specified) | inactive
53 | CCOC(=O)COC(=O)c1ccccc1C(=O)OCC | inactive
54 | C[C@H]1C[C@H]2[C@@H]3CCC4=CC(=O)C=C[C@]4(C)[C@H]3C(=O)C[C@]2(C)[C@@]1(O)C(=O)CO | inactive
55 | Cc1coc2ccccc2c1=O | inactive
56 | CC(CC=O)CC(C)(C)C (stereo unspecified) | inactive
